# FEN1 inhibitor = blocks human flap endonuclease 1; P39748; Recombinant FEN1 flap cleavage, fluorescence, 15 min; Potency, µM (titrated, usually from 114 µM), inactives show top-dose activity change, negative = inhibition, usual class: inhibitors; 0.35% of 390,000 active; AID 588795; note: % is set by controls: 0 for no effect and ±100 for the full control effect; nearly all actives have a fitted effect of over 65% in size
#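 With each library titrated from low to high concentration, compounds met 10 nM FEN1 for 15 min at room temperature before 50 nM substrate was added; readings at 0 and 15 min fed four-parameter Hill curve fits.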
# Pol iota inh = DNA polymerase iota (human) inhibition. Q9UNA4. Pol iota fluorescent replication assay, 10 min. Potency, µM (series often up to 115 µM), for the others: at the top dose activity, negative = inhibition, hits mostly inhibitors. 1% of 390,000 active
#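 Fluorescent replication assay read twice, at 0 min and 10 min after adding 50 nM (final) substrate. Enzyme (10 nM) and compounds were first incubated 15 min at room temperature; enzyme-free buffer wells were negative controls.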
# Pol beta inh = inhibitors of human DNA polymerase beta; P06746; Pol beta primer extension/strand displacement, fluorescence kinetic; Potency, µM (top dose mostly 114 µM), without a hit: at the highest dose activity change, negative = inhibition, usual class: inhibitors; 1.3% of 340,000 active; note: % is set by controls: 0 for no effect and ±100 for the full control effect
#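 Kinetic readout of DNA synthesis with strand displacement by Pol beta. Compound and 10 nM enzyme sit 15 min at room temperature; 50 nM substrate starts the reaction, read immediately and at 10 min.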
# WRN inhibitor = blocks human WRN helicase; WRN helicase unwinding, fluorescent forked duplex, kinetic; AID 651768; 0.46% of 360,000 active; Potency, µM (highest dose often 114 µM), for inactives: top-dose activity change, negative = inhibition, hits mostly inhibitors; Q14191; note: % is set by controls: 0 for no effect and ±100 for the full control effect; nearly all actives have a fitted effect of over 55% in size
#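 Screening of the MLSMR collection measured strand separation of a quenched forked DNA duplex (100 nM) by 20 nM WRN with 2 mM ATP, all final. Compounds were preincubated with enzyme 15 min at room temperature.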
# Pol eta inh = DNA polymerase eta (human) inhibition. Q9Y253. recombinant Pol eta, fluorescent DNA replication assay. Potency, µM (doses to about 114 µM), for the others: top-dose activity change, negative = inhibition, usual class: inhibitors. 1.2% of 390,000 active; note: % is set by controls: 0 for no effect and ±100 for the full control effect
#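 Fluorescent replication assay: 50 nM final substrate added after a 15 min room-temperature compound preincubation with 10 nM enzyme. Signal taken at 0 min and again at 10 min.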
# Pol kappa inh = blocks human DNA polymerase kappa activity | Q9UBT6 | purified Pol kappa, fluorescent DNA synthesis assay, 10 min | Potency, µM (top dose mostly 107 µM), inactives show at the top dose activity, negative = inhibition, actives largely listed as inhibitors | 0.53% of 400,000 active; note: % is set by controls: 0 for no effect and ±100 for the full control effect
#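 Here, compound and 10 nM enzyme are combined for 15 min at room temperature; adding 50 nM substrate (final) starts DNA synthesis, tracked by fluorescence at 0 and 10 min against buffer-only wells.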
# The depositor's hits bear a star; ? = inconclusive; · = no result shown; ! = a repeat was not active; [ ] = remark or other dose. An excerpt weighted towards active compounds, which were near 2.4% of everything screened. Calls come from the whole dose curve; as a rule, active = well fitted curve in the direction sought with a large enough effect; inconclusive = small, poorly fitted or top-dose-only effect, or another doubt; inactive = no such curve, though single readings can be large; an effect the other way counts as inactive or inconclusive. Potency is the fitted concentration of half-maximal effect.
SMILES,FEN1 inhibitor,Pol iota inh,Pol beta inh,WRN inhibitor,Pol eta inh,Pol kappa inh
O=C1S/C(=C\c2ccc(O)c([N+](=O)[O-])c2)C(=O)N1Cc1cccc([N+](=O)[O-])c1,?,?,32µM*,-8%[11.6 µM],?,?
CC(NS(=O)(=O)c1ccc(Br)cc1)C(=O)NCc1ccco1 (configuration not stated),1%,8%,-12%,0%,7%,-18%
O=C1/C(=C\c2ccc(O)c(O)c2)Oc2cc(O)ccc21,·,·,·,·,·,4.7µM*
N#Cc1cc([N+](=O)[O-])c2sc(C(N)=O)[n+]([O-])c2c1,·,·,·,·,·,-12%[60.1 µM]
COc1ccc(-n2ccnc(NCc3cccs3)c2=O)cc1,15%,15%,0%,·,-8%,4%
O=C(NCCCN1CCOCC1)C(=O)N/N=C/c1c2ccccc2cc2ccccc12,40µM*,22%,-11%,-31%[57.1 µM],-8%,-24%
COC(=O)c1ccc(CSc2nnnn2C)o1,5%,33%,-9%,6%,-6%,-4%
COc1ccc(CCNC(=O)c2cc3c(=O)n4ccccc4nc3n(C3CCCCC3)c2=N)cc1OC,?,-14%,25µM*,6%,-23%,-7%
N#C/C(=C\c1ccc(O)c(O)c1)C(=O)Nc1ccccc1,?,56µM*,-2%[57.1 µM],?,13µM*!,?
N[C@H](C(=O)O)[C@H](Cc1ccccc1)C(=O)O,·,·,·,·,·,7%[60.1 µM]
O=C1c2ccccc2CCC1CNCCc1ccc(O)cc1 (configuration not stated),·,·,·,·,·,-2%[19.4 µM]
Cc1ccc(-n2c(=O)c3cccnc3n2CC(=O)Nc2cccc(C)c2C)cc1,-4%,-11%,22%,·,-13%,17%
CCOc1c(O)ccc(/C=C2\SC(=S)NC2=O)c1[N+](=O)[O-],-27%,13µM*,20µM*,-9%[11.6 µM],25µM*,?
COC(=O)c1c(-c2cccs2)csc1NC(=O)COc1c(C)ccc(C)c1C,-23%,13%,-5%,·,-8%,-7%
CCn1c(NCc2ccc(N(C)C)cc2)nc2ccccc21,2%,19%,-15%,-8%,0%,-11%
NS(=O)(=O)c1ccc(N=Nc2c(=O)[nH]n3c(=O)c4c([nH]c23)CCCC4)cc1,?,35%,2%,-22%,-25%,-24%
O=C(O)/C(=C\c1ccc(Br)cc1)c1ccc(S(=O)(=O)N2CCCCC2)s1,-9%,?,28µM*,-32%,?,-10%
FC(F)(F)c1ccccc1-c1nc(Nc2ccncc2)c2ccccc2n1,·,·,·,·,·,-8%[60.1 µM]
COc1ccc(-c2ccc(N(C)C)cc2)cc1C1C2C=CCC(C)C2C(=O)N1Cc1ccccc1 (configuration not stated),6%,7%,·,·,·,6%
COC(=O)c1ccccc1NC(=O)c1cc2nc(-c3ccc(OC)cc3)cc(C(F)(F)F)n2n1,-5%,-2%,40%,·,0%,-9%
C1=Nc2ccccc2/C1=C/c1c[nH]c2ccccc12,-7%,80%,·,·,·,-13%
CCOc1ccc(NC2=CC(=O)CC(c3ccco3)C2)cc1 (configuration not stated),1%,8%,-7%,-1%,-6%,-8%
O=Cc1ccc(-c2ccccc2C(=O)O)o1,0%,83%,?,-5%,4%,-12%
Fc1ccc(CSc2nc3ccccc3[nH]2)cc1,-5%,71µM*,77%,-10%,-2%,-4%
Cc1nc2ccccc2nc1-c1csc(-c2ccccc2)n1,-8%,-16%,·,·,·,-5%
SMILES,FEN1 inhibitor,Pol iota inh,Pol beta inh,WRN inhibitor,Pol eta inh,Pol kappa inh
COc1cccc(/C=C/c2cnc3ccccc3n2)c1OC,1%,21%,·,·,·,3%
O=C(CBr)c1ccc(Oc2ccc(C(=O)C[n+]3cccc(Br)c3)cc2)cc1,-21%,79µM*,·,·,·,0%
CN(C)c1ccc(C(=C2C=CC(=[N+](C)C)C=C2)c2ccc(N(C)C)cc2)cc1,40µM*,-7%,·,·,·,?
Cc1cc(-c2sccc2Br)nc(-n2cccc2)n1,2%,?,-20%,-11%,-15%,79µM*
COc1ccc(NC(=O)Cc2cccs2)cc1S(=O)(=O)N1CCCCC1,-5%,72%,·,-11%,-20%,-4%
Cc1cccc(NC(=O)CSc2nnc(-c3ccco3)c(-c3ccco3)n2)c1C,?,2µM*,22µM*,32µM*,13µM*,32µM*
O=C1COc2ccc(C(=O)COC(=O)/C=C/c3ccco3)cc2N1,-16%,45µM*,·,-13%,?,?
O=C(Nc1ccc2nc(-c3ccco3)c(-c3ccco3)nc2c1)N1CCCC1,11µM*,3.2µM*,·,·,·,32µM*
COC(=O)c1sc(-c2ccc(C(C)(C)C)cc2)cc1NC(=O)CSCC(=O)O,-4%,79µM*,-7%,-4%[11.6 µM],89µM*,9%
O=C(Cc1ccccc1Cl)NC1(O)C(=O)c2ccccc2C1=O,-14%,5µM*,4%,1%[11.6 µM],?,-4%
CC1CCCN(C(=O)c2ccc3c(=O)n4nc(Nc5ccccc5)sc4nc3c2)C1 (configuration not stated),·,·,·,-6%,-4%,·
CCOC(=O)c1c(NC(=O)C2C3C=CC(C3)C2(C)C(=O)O)sc2c1CCCC2 (configuration not stated),-10%,-31%,22µM*,-19%[57.1 µM],20µM*,?
CC(=O)OCc1nc2sc3c(c2c(=O)[nH]1)CCCC3,5%,8%,16%,0%,8%,-4%
CN(C)c1ccc(/C=C/c2nc3ccccc3c(=O)n2-c2ccc(C(=O)O)cc2)cc1,-4%,?,-1%,-5%[11.6 µM],25µM*,?
O=Cc1cc2ccccc2cc1O,4%,29%,·,·,·,11%
CCCCCCCCCCCCCCCC[n+]1ccc(C)cc1,?,12%,·,·,·,-14%
COc1ccc(NC(=O)c2cc3cccc(OC)c3oc2=Nc2ccc(C(=O)O)cc2)cc1OC,-30%,-8%,?,-5%,14µM*,-37%
CC(C)CCNC(=O)c1cnc2sc(N3CCCCC3)nn2c1=O,6%,31%,-8%,·,-19%,-2%
CC(=O)Nc1ccc(C(=O)N/N=C/c2ccncc2)cc1,-6%,47%,-1%,-1%,5%,2%
O=C(Nc1n[nH]c(=S)s1)c1ccco1,?,?,6%,-8%[11.6 µM],-3%,56µM*
